Changes are numbered by the printed parent chain.
Columns and labels:
Assay in all cases: PBM; 200 nM protein, PBS
Conditions in all cases: dsDNA, one strand shown
[1] = target: CRX (Homo sapiens, UniProt O43186 26-111)
[2] = target: HOXB9 (Homo sapiens, UniProt P17482 171-250, T197M)
[3] = target: T1, SIX6 (Homo sapiens, UniProt O95475 114-200, L167I)
T1 sequence: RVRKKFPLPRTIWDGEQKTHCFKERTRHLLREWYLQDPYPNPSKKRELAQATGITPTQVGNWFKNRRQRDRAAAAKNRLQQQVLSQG

[4] = target: HOXA4 (Homo sapiens, UniProt Q00056 201-287, W262R)
Chain of HOXA4 (Homo sapiens, UniProt Q00056 201-287, W262R) (Q00056 201-287 W262R): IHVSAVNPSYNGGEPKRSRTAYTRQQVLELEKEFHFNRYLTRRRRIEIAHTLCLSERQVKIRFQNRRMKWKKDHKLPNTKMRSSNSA

[5] = target: T2, SIX6 (Homo sapiens, UniProt O95475 114-200, L143V)
T2 sequence: T1 sequence with L30V, I54L

[6] = target: T3, SIX6 (Homo sapiens, UniProt O95475 114-200, H141N)
T3 sequence: T1 sequence with H28N, I54L

[7] = target: T4, SIX6 (Homo sapiens, UniProt O95475 114-200, T165P)
T4 sequence: T1 sequence with T52P, I54L

[8] = target: T5, SIX6 (Homo sapiens, UniProt O95475 114-200, L167M)
T5 sequence: T1 sequence with I54M

[9] = target: T6, SIX6 (Homo sapiens, UniProt O95475 114-200, L143M)
T6 sequence: T1 sequence with L30M, I54L

[10] = target: T7, SIX6 (Homo sapiens, UniProt O95475 114-200, L143I)
T7 sequence: T1 sequence with L30I, I54L

[11] = target: T8, SIX6 (Homo sapiens, UniProt O95475 114-200, T165G)
T8 sequence: T1 sequence with T52G, I54L

[12] = target: HOXA4 (Homo sapiens, UniProt Q00056 201-287, R217L)
Chain of HOXA4 (Homo sapiens, UniProt Q00056 201-287, R217L) (Q00056 201-287 R217L): as the sequence (Q00056 201-287 W262R) above, with R17L, R62W counted along it

[13] = target: HOXB9 (Homo sapiens, UniProt P17482 171-250)
Chain of HOXB9 (Homo sapiens, UniProt P17482 171-250) (P17482 171-250): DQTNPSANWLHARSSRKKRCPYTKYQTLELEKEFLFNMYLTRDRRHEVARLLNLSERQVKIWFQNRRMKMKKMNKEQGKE

[14] = target: T9, SIX6 (Homo sapiens, UniProt O95475 114-200, T139Q)
T9 sequence: T1 sequence with T26Q, I54L

[15] = target: CRX (Homo sapiens, UniProt O43186 26-111, E42D)
Chain of CRX (Homo sapiens, UniProt O43186 26-111, E42D) (O43186 26-111 E42D): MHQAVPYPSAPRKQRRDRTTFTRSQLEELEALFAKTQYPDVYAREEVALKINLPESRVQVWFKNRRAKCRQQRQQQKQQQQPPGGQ

[16] = target: T10, SIX6 (Homo sapiens, UniProt O95475 114-200, T165A)
T10 sequence: T1 sequence with T52A, I54L

[17] = target: HOXA4 (Homo sapiens, UniProt Q00056 201-287)
Chain of HOXA4 (Homo sapiens, UniProt Q00056 201-287) (Q00056 201-287): as the sequence (Q00056 201-287 W262R) above, with R62W counted along it

[18] = target: T11, SIX6 (Homo sapiens, UniProt O95475 114-200, L167V)
T11 sequence: T1 sequence with I54V

[19] = target: T12, SIX6 (Homo sapiens, UniProt O95475 114-200)
T12 sequence: T1 sequence with I54L

[20] = target: T13, SIX6 (Homo sapiens, UniProt O95475 114-200, T165I)
T13 sequence: T1 sequence with T52I, I54L

[21] = target: HOXB9 (Homo sapiens, UniProt P17482 171-250, R186Q)
Chain of HOXB9 (Homo sapiens, UniProt P17482 171-250, R186Q) (P17482 171-250 R186Q): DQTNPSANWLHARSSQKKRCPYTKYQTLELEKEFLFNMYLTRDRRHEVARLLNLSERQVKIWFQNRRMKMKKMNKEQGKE

[22] = target: CRX (Homo sapiens, UniProt O43186 26-111, R41L)
Chain of CRX (Homo sapiens, UniProt O43186 26-111, R41L) (O43186 26-111 R41L): as the sequence (O43186 26-111 E42D) above, with R16L, D17E counted along it

[23] = target: HOXA4 (Homo sapiens, UniProt Q00056 201-287, W262F)
Chain of HOXA4 (Homo sapiens, UniProt Q00056 201-287, W262F) (Q00056 201-287 W262F): as the sequence (Q00056 201-287 W262R) above, with R62F counted along it

[24] = target: HOXC9 (Homo sapiens, UniProt P31274 178-260, K195R)
Chain of HOXC9 (Homo sapiens, UniProt P31274 178-260, K195R) (P31274 178-260 K195R): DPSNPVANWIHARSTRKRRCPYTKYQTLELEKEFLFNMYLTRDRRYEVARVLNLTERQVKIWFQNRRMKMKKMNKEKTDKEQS

[25] = target: HOXA7 (Homo sapiens, UniProt P31268 116-202)
Chain of HOXA7 (Homo sapiens, UniProt P31268 116-202) (P31268 116-202): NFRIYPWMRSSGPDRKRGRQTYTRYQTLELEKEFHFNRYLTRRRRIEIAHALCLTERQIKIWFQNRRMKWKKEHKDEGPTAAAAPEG

[26] = target: T14, PAX4 (Homo sapiens, UniProt O43316 9-242, R200K)
T14 sequence: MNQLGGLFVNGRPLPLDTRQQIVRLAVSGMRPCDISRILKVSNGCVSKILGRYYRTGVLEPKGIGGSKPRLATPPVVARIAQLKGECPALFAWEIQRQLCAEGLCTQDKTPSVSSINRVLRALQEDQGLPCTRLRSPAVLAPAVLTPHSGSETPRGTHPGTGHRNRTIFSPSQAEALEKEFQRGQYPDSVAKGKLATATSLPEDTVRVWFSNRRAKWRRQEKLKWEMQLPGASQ

[27] = target: T15, PAX4 (Homo sapiens, UniProt O43316 9-242)
T15 sequence: T14 sequence with K192R

[28] = target: HOXB6 (Homo sapiens, UniProt P17509 132-218, K202E)
Chain of HOXB6 (Homo sapiens, UniProt P17509 132-218, K202E) (P17509 132-218 K202E): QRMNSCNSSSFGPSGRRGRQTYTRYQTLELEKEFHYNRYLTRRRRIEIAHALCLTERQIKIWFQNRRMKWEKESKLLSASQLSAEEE

[29] = target: HOXC9 (Homo sapiens, UniProt P31274 178-260)
Chain of HOXC9 (Homo sapiens, UniProt P31274 178-260) (P31274 178-260): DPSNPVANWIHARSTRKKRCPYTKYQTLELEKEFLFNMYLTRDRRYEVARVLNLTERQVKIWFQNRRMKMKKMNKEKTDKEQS

[30] = target: ALX3 (Homo sapiens, UniProt O95076 139-225, N203Q)
Chain of ALX3 (Homo sapiens, UniProt O95076 139-225, N203Q) (O95076 139-225 N203Q): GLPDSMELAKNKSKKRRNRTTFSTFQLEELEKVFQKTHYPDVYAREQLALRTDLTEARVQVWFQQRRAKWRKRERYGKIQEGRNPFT

[31] = target: HOXD13 (Homo sapiens, UniProt P35453 263-343, T313R)
Chain of HOXD13 (P35453 263-343 T313R): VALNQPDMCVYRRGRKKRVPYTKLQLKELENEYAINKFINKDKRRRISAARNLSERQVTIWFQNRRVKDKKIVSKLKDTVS

[32] = target: T16, PAX4 (Homo sapiens, UniProt O43316 9-242, R200Q)
T16 sequence: T14 sequence with K192Q

[33] = target: HOXC9 (Homo sapiens, UniProt P31274 178-260, R193K)
Chain of HOXC9 (Homo sapiens, UniProt P31274 178-260, R193K) (P31274 178-260 R193K): as the sequence (P31274 178-260) above, with R16K counted along it

[34] = target: T17, PAX4 (Homo sapiens, UniProt O43316 9-242, F177V)
T17 sequence: T14 sequence with F169V, K192R

[35] = target: HOXC10 (Homo sapiens, UniProt Q9NYD6 254-340, K271E)
Chain of HOXC10 (Q9NYD6 254-340 K271E): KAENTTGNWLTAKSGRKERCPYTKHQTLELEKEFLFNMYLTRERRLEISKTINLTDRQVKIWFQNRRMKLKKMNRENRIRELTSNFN

[36] = target: T18, PAX4 (Homo sapiens, UniProt O43316 9-242, F177Y)
T18 sequence: T14 sequence with F169Y, K192R

[37] = target: HESX1 (Homo sapiens, UniProt Q9UBX0 95-180, R109Q)
Chain of HESX1 (Homo sapiens, UniProt Q9UBX0 95-180, R109Q) (Q9UBX0 95-180 R109Q): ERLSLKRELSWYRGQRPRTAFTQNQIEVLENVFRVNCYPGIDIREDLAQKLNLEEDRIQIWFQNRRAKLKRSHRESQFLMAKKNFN

[38] = target: HOXC9 (Homo sapiens, UniProt P31274 178-260, R222W)
Chain of HOXC9 (Homo sapiens, UniProt P31274 178-260, R222W) (P31274 178-260 R222W): as the sequence (P31274 178-260) above, with R45W counted along it

[39] = target: HESX1 (Homo sapiens, UniProt Q9UBX0 95-180, F115L)
Chain of HESX1 (Homo sapiens, UniProt Q9UBX0 95-180, F115L) (Q9UBX0 95-180 F115L): as the sequence (Q9UBX0 95-180 R109Q) above, with Q15R, F21L counted along it

[40] = target: T19, PAX4 (Homo sapiens, UniProt O43316 9-242, R227W)
T19 sequence: T14 sequence with K192R, R219W

[41] = target: HOXA7 (Homo sapiens, UniProt P31268 116-202, W177C)
Chain of HOXA7 (Homo sapiens, UniProt P31268 116-202, W177C) (P31268 116-202 W177C): as the sequence (P31268 116-202) above, with W62C counted along it

[42] = target: ALX3 (Homo sapiens, UniProt O95076 139-225, N203S)
Chain of ALX3 (Homo sapiens, UniProt O95076 139-225, N203S) (O95076 139-225 N203S): as the sequence (O95076 139-225 N203Q) above, with Q65S counted along it

[43] = target: HOXB6 (Homo sapiens, UniProt P17509 132-218)
Chain of HOXB6 (Homo sapiens, UniProt P17509 132-218) (P17509 132-218): as the sequence (P17509 132-218 K202E) above, with E71K counted along it

Chain of HOXB9 (Homo sapiens, UniProt P17482 171-250, T197M) (P17482 171-250 T197M): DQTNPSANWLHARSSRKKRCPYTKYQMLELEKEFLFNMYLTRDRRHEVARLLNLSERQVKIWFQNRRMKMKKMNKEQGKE
Chain of CRX (Homo sapiens, UniProt O43186 26-111) (O43186 26-111): as the sequence (O43186 26-111 E42D) above, with D17E counted along it

CACGCCCC
binding signal [1]: 8.24 upbm affinity estimate (log intensity, higher = more binding, comparable within an allelic series)
binding signal [2]: 8.49 upbm affinity estimate (log intensity, higher = more binding, comparable within an allelic series)
binding signal [3]: 9.05 upbm affinity estimate (log intensity, higher = more binding, comparable within an allelic series)
binding signal [4]: 9.84 upbm affinity estimate (log intensity, higher = more binding, comparable within an allelic series)
binding signal [5]: 8.92 upbm affinity estimate (log intensity, higher = more binding, comparable within an allelic series)
binding signal [6]: 9.05 upbm affinity estimate (log intensity, higher = more binding, comparable within an allelic series)
binding signal [7]: 8.95 upbm affinity estimate (log intensity, higher = more binding, comparable within an allelic series)
binding signal [8]: 8.99 upbm affinity estimate (log intensity, higher = more binding, comparable within an allelic series)
binding signal [9]: 9.02 upbm affinity estimate (log intensity, higher = more binding, comparable within an allelic series)
binding signal [10]: 8.94 upbm affinity estimate (log intensity, higher = more binding, comparable within an allelic series)
binding signal [11]: 9.18 upbm affinity estimate (log intensity, higher = more binding, comparable within an allelic series)
binding signal [12]: 9.86 upbm affinity estimate (log intensity, higher = more binding, comparable within an allelic series)
binding signal [13]: 8.48 upbm affinity estimate (log intensity, higher = more binding, comparable within an allelic series)
binding signal [14]: 9.14 upbm affinity estimate (log intensity, higher = more binding, comparable within an allelic series)
binding signal [15]: 8.24 upbm affinity estimate (log intensity, higher = more binding, comparable within an allelic series)
binding signal [16]: 9.17 upbm affinity estimate (log intensity, higher = more binding, comparable within an allelic series)
binding signal [17]: 9.74 upbm affinity estimate (log intensity, higher = more binding, comparable within an allelic series)
binding signal [18]: 8.99 upbm affinity estimate (log intensity, higher = more binding, comparable within an allelic series)
binding signal [19]: 9.08 upbm affinity estimate (log intensity, higher = more binding, comparable within an allelic series)
binding signal [20]: 9.05 upbm affinity estimate (log intensity, higher = more binding, comparable within an allelic series)
binding signal [21]: 8.47 upbm affinity estimate (log intensity, higher = more binding, comparable within an allelic series)
binding signal [22]: 8.33 upbm affinity estimate (log intensity, higher = more binding, comparable within an allelic series)
binding signal [23]: 9.99 upbm affinity estimate (log intensity, higher = more binding, comparable within an allelic series)

ATATTAAT
binding signal [1]: 11.6 upbm affinity estimate (log intensity, higher = more binding, comparable within an allelic series)
binding signal [2]: 10.2 upbm affinity estimate (log intensity, higher = more binding, comparable within an allelic series)
binding signal [24]: 12.5 upbm affinity estimate (log intensity, higher = more binding, comparable within an allelic series)
binding signal [25]: 11.2 upbm affinity estimate (log intensity, higher = more binding, comparable within an allelic series)
binding signal [26]: 11.7 upbm affinity estimate (log intensity, higher = more binding, comparable within an allelic series)
binding signal [27]: 12.1 upbm affinity estimate (log intensity, higher = more binding, comparable within an allelic series)
binding signal [28]: 10.1 upbm affinity estimate (log intensity, higher = more binding, comparable within an allelic series)
binding signal [13]: 11.8 upbm affinity estimate (log intensity, higher = more binding, comparable within an allelic series)
binding signal [15]: 11.5 upbm affinity estimate (log intensity, higher = more binding, comparable within an allelic series)
binding signal [29]: 12.5 upbm affinity estimate (log intensity, higher = more binding, comparable within an allelic series)
binding signal [30]: 8.63 upbm affinity estimate (log intensity, higher = more binding, comparable within an allelic series)
binding signal [31]: 10.8 upbm affinity estimate (log intensity, higher = more binding, comparable within an allelic series)
binding signal [32]: 11.9 upbm affinity estimate (log intensity, higher = more binding, comparable within an allelic series)
binding signal [33]: 12.5 upbm affinity estimate (log intensity, higher = more binding, comparable within an allelic series)
binding signal [34]: 10.7 upbm affinity estimate (log intensity, higher = more binding, comparable within an allelic series)
binding signal [35]: 11.8 upbm affinity estimate (log intensity, higher = more binding, comparable within an allelic series)
binding signal [36]: 11 upbm affinity estimate (log intensity, higher = more binding, comparable within an allelic series)
binding signal [37]: 8.59 upbm affinity estimate (log intensity, higher = more binding, comparable within an allelic series)
binding signal [21]: 11.5 upbm affinity estimate (log intensity, higher = more binding, comparable within an allelic series)
binding signal [38]: 11.1 upbm affinity estimate (log intensity, higher = more binding, comparable within an allelic series)
binding signal [39]: 8.13 upbm affinity estimate (log intensity, higher = more binding, comparable within an allelic series)
binding signal [40]: 11 upbm affinity estimate (log intensity, higher = more binding, comparable within an allelic series)
binding signal [41]: 9 upbm affinity estimate (log intensity, higher = more binding, comparable within an allelic series)
binding signal [22]: 11 upbm affinity estimate (log intensity, higher = more binding, comparable within an allelic series)
binding signal [42]: 8.74 upbm affinity estimate (log intensity, higher = more binding, comparable within an allelic series)
binding signal [43]: 11.8 upbm affinity estimate (log intensity, higher = more binding, comparable within an allelic series)

Reference: article PMC11006913
